Data taken from PubChem BioAssay AID449762 (Southern Research Specialized Biocontainment Screening …, 2010).
Screen size: about 330,000 compounds; about 1,900 (0.58%) were called active. Roughly 4% stayed inconclusive and do not appear here. Not all results are given here. Entries with a potency or affinity are not part of this list. A number with no mark means an inactive call. Rule as the data show it: inconclusive = inhibition above about 70% without an active follow-up result; inactive = below that.

experiment: M. tuberculosis growth inhibition, HTS (AID 449762);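 also: bacterial growth assessed after seven days of incubation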; details: M. tuberculosis H37Rv growth inhibition, 7H9 media; at 25 µM; active compounds read high

| SMILES | inhibition [%] |
| --- | --- |
| O=C(COC(=O)c1ccc(Cl)nc1)NNC(=O)c1ccc(Cl)cc1 | 5.61 |
| O=C(NCCC1=CCCCC1)c1cc(S(=O)(=O)N2CCOCC2)c(Cl)cc1Cl | 2.93 |
| CCc1ccccc1N(CC(=O)NCC1CCCO1)C(=O)CCC(=O)Nc1cc(C)on1 (stereo not given) | -3.22 |
| COc1ccc(OC)c(S(=O)(=O)N2CCC(C(=O)Nc3cc(C)ccc3C)CC2)c1 | -10.6 |
| Cc1ccccc1C1C(C#N)=C2N=C(N)c3ccccc3N2C2=C1C(=O)CCC2 (stereo not given) | 6.31 |
| CCOC(=O)/C(=N\Nc1ccccc1)c1csc(Nc2ccc(C)cc2)n1 | 7.86 |
| CCOC(=O)/C(=N\Nc1ccc(C(C)=O)cc1)c1csc(Nc2ccccc2)n1 | -1.99 |
| Cc1ccc(NC(=O)CN(C)C(=O)c2ccc3[nH]c4c(c3c2)CC(C)CC4)cc1 (stereo not given) | -5.07 |
| O=C(OCc1ccc(Cl)cc1)c1cnccn1 | 31.1 |
| O=C(c1ccccc1)c1ccc(COC(=O)c2cnccn2)cc1 | 18 |
| COC(=O)CN(c1cccc(OC)c1)S(C)(=O)=O | 1.45 |
| CN(C)C(CNc1ncnc2sccc12)c1cccs1 (stereo not given) | -3.95 |
| CCOC(=O)c1sc2ncnc(NCc3ccco3)c2c1C | 0.46 |
| NC(=O)c1ccsc1NC(=O)COC(=O)Cc1c[nH]c2ccccc12 | 2.86 |
| COc1ccc(/C=C2/SC(=O)N(CCNC(=O)CC(NC(C)=O)c3ccccc3)C2=O)cc1 (stereo not given) | -1.58 |
| Cc1ccc(CC(=O)Nc2ccc(Cl)cn2)cc1 | 3.62 |
| Cc1ccc(NC(=O)Cc2ccc(Cl)cc2)nc1 | 11.2 |
| O=C(c1ccc(Cl)cc1)N1N=CCC1(O)c1ccc(Cl)cc1 (stereo not given) | 2.13 |
| C[C@H](NC(=O)c1[nH]cnc1C(=O)Nc1ccon1)c1ccccc1 | -0.305 |
| O=C(OCC(=O)N1CCN(C(=O)c2ccco2)CC1)c1cc(-c2ccco2)nc2ccccc12 | 6.06 |

| SMILES | inhibition [%] |
| --- | --- |
| O=C(OCC(=O)N1CCN(C(=O)c2ccco2)CC1)c1cc(-c2ccc(Cl)c(Cl)c2Cl)nc2ccccc12 | 4.98 |
| COc1ccc(CN(C)C(=O)C(Cc2ccccc2)NC(=O)c2ccccc2)c(OC)c1 (stereo not given) | 0.87 |
| COc1cc(CN2CCC(n3nccc3NC(=O)CCCc3ccccc3)CC2)ccc1F | -1.97 |
| CCC(C)(C)C1CCC(=NNC(=S)Nc2ccccc2)CC1 (stereo not given) | 6.86 |
| CC1CCC/C(=N\NC(=O)Nc2ccccc2)C1 (stereo not given) | -3.97 |
| CCN(CC(=O)NCc1ccc(Cl)cc1)C(=O)c1ccc(S(=O)(=O)N(C)C)cc1 | -8.9 |
| N=C1N(/N=C/c2ccccc2)C(=Nc2ccccc2)C(=S)N1c1ccccc1 | -15.3 |
| Cc1ccc(N=C2C(=S)N(c3ccc(C)cc3)C(=N)N2/N=C/c2ccc(Cl)cc2)cc1 | -4.74 |
| CNC(=O)CSCc1cnn(-c2ccccc2)c1-n1cccc1 | -0.17 |
| Nc1ccc(S(=O)(=O)N2CCCC2C(=O)O)cc1 (stereo not given) | -7.07 |
| Nc1nonc1C(=O)NCCNCc1ccccc1OCc1ccccc1F | 2.36 |
| Nc1nonc1C(=O)NCCNCc1cc(Br)ccc1OCc1ccccc1F | 14.5 |
| COc1ccc(N(CC(=O)NC2CC3CCC2C3)S(=O)(=O)c2ccc(C)c([N+](=O)[O-])c2)cc1 (stereo not given) | 2.1 |
| O=C(COc1ccc(-n2ccnc2)cc1)Nc1cccc(Cl)c1 | -3.44 |
| COc1cc(NC(=O)COc2ccc(-n3ccnc3)cc2)cc(OC)c1 | 38.6 |
| Cc1ccc(C(=O)N2CCN(c3ccc([N+](=O)[O-])c(NCc4cccnc4)c3)CC2)cc1 | 0.99 |
| COc1cc(/C=c2\s/c(=C\C(=O)C(C)(C)C)[nH]c2=O)cc(OC)c1OC | 69 |
| CC(C)(C)C(=O)/C=c1\[nH]c(=O)/c(=C\c2ccccc2F)s1 | 48.4 |
| O=C(Nc1c(C(=O)NCc2ccco2)cnn1-c1ccccc1)c1ccc(F)cc1 | 3.13 |
| COc1ccc(C(=O)Nc2nnc(S(=O)(=O)Cc3ccccc3)s2)cc1 | 8.58 |

| SMILES | inhibition [%] |
| --- | --- |
| O=C(N/N=C/c1ccccc1)C(=O)N/N=C/c1ccccc1 | 2.46 |
| O=C(CC1CCCC1)N1CCN(S(=O)(=O)c2ccc(F)cc2)CC1 | -4.71 |
| COC(=O)c1ccccc1NC(=O)COC(=O)CSc1nnc(N)s1 | 0.97 |
| CC(C)(C)OC(=O)NCCCCCNC(=O)c1[nH]cnc1C(=O)Nc1ccon1 | -5.82 |
| COc1ccc(NC(=O)NCc2cccnc2)cc1OC | -5.2 |
| COC(=O)Cn1nc(-c2ccccc2)c2ccccc21 | 31.4 |
| COC(=O)Cn1nc(-c2ccccc2)c2ccccc2c1=O | 65.5 |
| Cc1ccccc1C(=O)N1CCC(C(=O)N(CC(C)C)c2c(N)n(CC(C)C)c(=O)[nH]c2=O)CC1 | -6.17 |
| COC(=O)[C@H](CCSC)NC(=O)NCc1cccs1 | -7.69 |
| Cc1cc(C)nc(N2CCC(C(=O)Nc3cccc(C(F)(F)F)c3)CC2)n1 | -14.2 |
| Cc1cccc(NC(=O)C2CCN(c3nccc(C)n3)CC2)c1 | 3.71 |
| CCOC(=O)c1cn(CC)c2cc(Cl)c([N+](=O)[O-])cc2c1=O | 9.8 |
| CCCN1CCN(C2CCCCC2NS(=O)(=O)c2ccccc2)CC1 (stereo not given) | -5.87 |
| OC(COC(c1ccc(F)cc1)c1ccc(F)cc1)CN1CCc2ccccc2C1 (stereo not given) | 28.2 |
| OC(COC(c1ccccc1)c1ccccc1)CN1CCc2ccccc2C1 (stereo not given) | 4.67 |
| CCOc1ccc(Oc2nc(NCC(C)C)nc(N(C)C)n2)nn1 | -2.04 |
| COC(=O)Cn1c(=O)oc2ccc(C)cc21 | -1.52 |
| COc1cc(NC(=O)CCc2c(C)nc3nc(C)nn3c2C)cc(OC)c1 | 2.33 |
| COC(=O)c1ncccc1SC | -6.32 |
| COC(=O)c1sccc1NC(=O)CSc1cccc(Cl)c1Cl | 11 |
